This note sets out measurements from PubChem BioAssay AID651784 (National Center for Advancing Translational Sciences (NCATS), 2012).

Inconclusive results are not listed. The call rests on the fitted dose curve; in most records, active means well fitted inhibition curve with a large enough effect; inconclusive means small, poorly fitted or top-dose-only effect; inactive means no such curve, though single readings can be large or run the other way.

The nature of this test: Acumen qHTS Assay for Inhibitors of the mTORC1 Signaling Pathway in MEF (Tsc2-/-, p53-/-) Cells: Hit Validation.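 Further: phospho-rpS6 Ser235/236 immunofluorescence normalized to propidium iodide cell count; cells exposed to compound for 24 hours; plate controls were DMSO for no effect and 7.5 nM rapamycin control for full effect; nearly all actives have a fitted effect of over 65% in size.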 To be noted: Acumen imaging; activity change, negative = inhibition: at 37.3 µM (top of the series). For orientation: Quantitative high-throughput screening tests each substance at several concentrations.
For `CC(C)OCCCn1c(=O)c2ccccc2n2c(-c3ccc(F)cc3)nnc12`, the activity change, negative = inhibition stood at 17.3%.
Then `CC(=O)N1CCCc2cc(S(=O)(=O)N(Cc3ccccc3)C(C)C)ccc21`, with -22.8%; and `Cc1nn(CC(=O)NCc2ccccc2Cl)c(=O)c2cccn12`, with 6.27%; and `CC(=O)Nc1ccc2nc(-c3cc(C)ccc3C)[nH]c2c1`, with -21.9%.
Next, `O=C(c1ccco1)n1nc(-c2ccc(Cl)cc2)nc1NCc1ccccc1`: -47.3%; `O=C(Cn1c(=O)c2ccccc2n(CC(=O)Nc2ccc(Cl)cc2)c1=O)NCCc1ccccc1`: 0.576%; `CN(C)c1ccc(Nc2nc3ccccc3n3nnnc23)cc1`: -10%.
